KB-3-1 tox: qHTS assay for MDR1-selective chemotherapeutics: Primary screen using the parental adenocarcinoma cell KB-3-1. KB-3-1 viability, CellTiter-Glo ATP luminescence, 72 h. Potency, µM (titrated, usually from 46.1 µM), most hits filed as cytotoxic. 400,000 tested, 1.4% active; further: nearly all actives have a fitted effect of over 60% in size
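Luminescent ATP read-out (CellTiter-Glo) measures survival of drug-naive KB-3-1 cells after 72 h compound exposure at 37 °C. Titration series was screened from lowest to highest concentration, with DMSO vehicle plates as background controls.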
MCF10A rereplic: A quantitative high throughput screen for small molecules that induce DNA re-replication in MCF 10a normal breast cells. MCF 10A DNA re-replication, Hoechst nuclear intensity, 48 h. Potency, µM (titrated, usually from 46.1 µM), hits mostly activators. 350,000 tested, 2.9% active. AID 624296, 2012; further: nearly all actives have a fitted effect of over 50% in size
HT1080 IDH1KD tx: qHTS for induction of synthetic lethality in tumor cells producing 2HG: qHTS for the HT-1080-IDH1KD cell line | HT-1080 IDH1 knockdown viability, ATP luminescence, 48 h | Potency, µM (titrated, usually from 46.1 µM), actives largely listed as cytotoxic | 360,000 tested, 2% active | AID 686971, 2013
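CellTiter-Glo luminescence after 48 h compound exposure at 37 degrees C of IDH1-knockdown HT-1080 cells in 5% FBS RPMI. %Activity scaled between DMSO wells and cell-free media wells, with curves fitted and assigned curve classes.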
KB-V1 cytotox: qHTS assay for MDR1-selective chemotherapeutics: Primary screen using the drug-selected MDR subline cells KB-V1; KB-V1 MDR cells viability, CellTiter-Glo, 72 h; Potency, µM (doses to about 46.1 µM), actives largely listed as cytotoxic; AID 1347076, 2019; 400,000 tested, 3.4% active; further: nearly all actives have a fitted effect of over 60% in size
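Potencies derive from concentration-effect curves fitted to normalized luminescence (CellTiter-Glo) of KB-V1 cells treated for 72 h at 37 degrees C in phenol-red-free DMEM containing 10% FBS.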
SW480 rerep: A quantitative high throughput screen for small molecules that induce DNA re-replication in SW480 colon adenocarcinoma cells. SW480 DNA re-replication, Hoechst DNA content imaging, 48 h. Potency, µM (titrated, usually from 46.1 µM), usual class: activators. 340,000 tested, 1.8% active; further: nearly all actives have a fitted effect of over 55% in size
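Treated cells incubate 48 hr (37 C, 5% CO2), are stained 40 min with Hoechst, and nuclear fluorescence is enumerated; a rise in nuclei with high DNA signal marks re-replication.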
HT1080NT lethal: qHTS for induction of synthetic lethality in tumor cells producing 2HG: qHTS for the HT-1080-NT fibrosarcoma cell line; HT-1080-NT fibrosarcoma viability, CellTiter-Glo ATP luminescence, 48 h; Potency, µM (highest dose often 46.1 µM), actives largely listed as cytotoxic; 360,000 tested, 1.6% active;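 further: NT is the 2HG producing partner of a matched IDH1 knockdown line; nearly all actives have a fitted effect of over 55% in size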
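A 48-hour cytotoxicity screen used HT-1080-NT cells plated 2 hours before compound delivery. ATP-based CellTiter-Glo luminescence measured viability, normalized to DMSO and no-cell controls.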
A number is an active result; i = inactive; ? = inconclusive; nt = no result given; ! = a repeat was not active; [ ] = remark or other dose. Compounds with a hit are over-represented: about 7.9% of the library has one in this group of screens. The call rests on the fitted dose curve; in most records, active means well fitted curve in the direction sought with a large enough effect; inconclusive means small, poorly fitted or top-dose-only effect, or another doubt; inactive means no such curve, though single readings can be large; an effect the other way counts as inactive or inconclusive.

SMILES | KB-3-1 tox | MCF10A rereplic | HT1080 IDH1KD tx | KB-V1 cytotox | SW480 rerep | HT1080NT lethal
Clc1ccc(-c2cn(-c3ccc(Cl)cc3)c3[n+]2CCCCC3)cc1 | ? | i | i | i | i | i
CC(C(c1ccc2c(c1)OCO2)c1c(N)n(C)c(=O)n(C)c1=O)[N+](=O)[O-] (centres undefined) | i | 12µM | i | ? | ? | i
COc1cc(/C=C2\SC(=Nc3ccc(O)cc3)NC2=O)cc(OC)c1O | ? | ? | ? | i | ? | ?
CC1=C(C(=O)Nc2ccccc2C)C(c2cccs2)n2nc(SCc3cc(C)ccc3C)nc2N1 (centres undefined) | i | nt | nt | ? | nt | nt
CCCNC(=O)C1CC(=O)N(c2ccc(OCc3ccc(Cl)cc3)cc2)C1 (centres undefined) | i | i | i | ? | i | i
Cc1ccccc1OCC(O)CO (centres undefined) | nt | i | nt | nt | i | nt
COC(=O)c1c(NC(C)=O)sc2c1CCCCC2 | i | i | i | i | nt | i
CC(C(=O)NCCc1nc2ccccc2[nH]1)n1cc([N+](=O)[O-])cn1 (centres undefined) | i | i | i | i | i | i
O=C(Nc1cccc2cccnc12)c1cccc([N+](=O)[O-])c1 | i | i | i | i | i | i
COc1cccc(C(=O)Nc2cc3c(cc2Cl)OCCCO3)c1 | i | i | i | 23.1µM | i | i
Cc1ccc(/C=C2\CCC3=C2OC(N)=C(C#N)C3c2ccc(C)cc2)cc1 (centres undefined) | i | 2.9µM | i | i | 11µM | i
NC(=O)C1CCCN(C(=O)c2ccc(S(=O)(=O)N3CCCCCC3)cc2)C1 (centres undefined) | i | i | i | i | i | i[9.24 µM]
CN1CCN(CCCNC(=O)c2ccc(/C=C3\Sc4ccccc4N(Cc4ccc(F)cc4)C3=O)cc2)CC1 | i | 18µM | i | i | ? | i
O=C(CCC1CCCC1)Nc1ccccc1-c1ccccc1 | i | i | i | 18µM | i | i
O=[N+]([O-])c1ccc(N2CCC(=NOCc3ccc(Cl)cc3)CC2)cc1 | i | i | i | 15µM | i | ?
CN(C)CCN(C(=O)/C=C/c1cccs1)c1nc2c(F)cc(F)cc2s1 | ? | ? | i | i | ? | ?
O=C(C1CSC2(c3ccc(F)cc3)CCC(=O)N12)N1CCCCCC1 (centres undefined) | i | i | i | ? | i | i
Cc1ccc2[nH]c(=O)c3cc(C(=O)NCCN4CCN(C)CC4)sc3c2c1 | i | i | i | ? | i | i
O=C(/C=C/c1ccc(F)cc1)NC(=S)NNC(=O)c1cnccn1 | 5.8µM | i | i | ? | i | i
CCCOc1ccc(C2C(C(=O)c3cc4ccccc4o3)=C(O)C(=O)N2c2cc(C)on2)cc1 (centres undefined) | ? | i | i | i | ? | i
O=C(O)CC1(CC(=O)NCc2ccc(F)cc2)CCCCC1 | i | i | i | i | i | i
NC1=NC(c2ccc(F)cc2)n2c(nc3ccccc32)N1 (centres undefined) | i | 26µM | i | i | ? | i
COc1cc(OC)nc(C(NC(=O)C2CCN(Cc3ccc(N(C)C)cc3)CC2)c2ccc(F)cc2)n1 (centres undefined) | i | nt | i | i | nt | i
O=C(NC(=S)Nc1ccccc1C(F)(F)F)c1ccccc1F | i | 10.3µM | i | i | i | i
CC(C)C[C@H](NC(=O)c1nc[nH]c1C(=O)N[C@@H](CCCCNC(=O)OC(C)(C)C)C(=O)OC(C)(C)C)C(=O)OC(C)(C)C | 16µM | i | ? | ? | ? | ?
SMILES | KB-3-1 tox | MCF10A rereplic | HT1080 IDH1KD tx | KB-V1 cytotox | SW480 rerep | HT1080NT lethal
Cc1nc(C(F)(F)F)c(C(=O)NC(=O)Nc2ccc(OC(F)(F)F)cc2)s1 | i | i | i | 16µM | i | i
CCN(CC)Cc1nc2c(c(=O)[nH]1)C1(CCCCC1)Cc1ccccc1-2 | i | 5.8µM | i | i | ? | i
O=C(CSC1=NS(=O)(=O)c2ccccc21)Nc1ccccc1 | 14.6µM | ? | i | i | i | i
O=c1c2ccccc2nc(N/N=C/c2c(O)ccc3ccccc23)n1O | ? | 3.26µM | ? | i | ? | ?
CCOc1ccc(C(NC(=O)c2ccco2)c2ccc(OC)c(OC)c2)cc1 (centres undefined) | i | 3.7µM | i | ? | ? | i
CCc1nc(N)nc(N)c1-c1ccc(Cl)c(N=[N+]=[N-])c1 | 11.6µM! | ? | 2.91µM | 16.4µM | i | ?
Cc1ccc(NCC(=O)Nc2ccc(Br)cc2)cc1C | i | i | i | i | i | i
O=C(Nc1cc(S(=O)(=O)N2CCOCC2)ccc1N1CCOCC1)c1cnccn1 | i | i | i | 10µM | i | i
Cc1ccc(CN2C(=O)CCC2C(=O)NCCc2ccccc2)cc1 (centres undefined) | i | i | i | i | i | i
COc1ccc(CCNS(=O)(=O)c2ccc(-c3ccc(=O)[nH]n3)o2)cc1OC | i | i | i | ? | ? | i
O=C(NNC(=S)Nc1ccccc1)c1cc(-c2cccnc2)nc2ccccc12 | i | i | i | i | i | i
Cn1c(SCC(=O)N2CCN(c3ccccc3)CC2)nnc1-c1ccccc1 | i | i | i | ? | i | i
COc1ccc(C(=O)NC(=S)Nc2cccc(NC(=O)c3ccco3)c2)cc1[N+](=O)[O-] | i | i | i | i | i | i
COc1cccc(CN2C(=O)C(C)N(C(=O)c3c(F)cccc3F)c3ccccc32)c1 (centres undefined) | ? | ? | i | i | i | ?
Cc1ccc2nc(N3C(=O)C(O)=C(C(=O)c4ccco4)C3c3ccc(C)o3)sc2c1 (centres undefined) | i | 21µM | ? | i | ? | ?
Cc1ccc(-c2csc3ncnc(N4CCc5ccccc5C4)c23)cc1 | i | 18µM | i | ? | i | i
CCOCCCn1c(SCC(=O)/C(C#N)=C(\C)N)nc2ccccc2c1=O | i | i | i | 8.2µM | i | i
Cc1ccccc1NC(=O)c1ccc(CN2CCC(Cc3ccccc3)CC2)cc1 | ? | ? | ? | 14.6µM | ? | 23.1µM
O=C(NCCCn1ccnc1)c1cc2nc(-c3ccc(Br)cc3)cc(C(F)(F)F)n2n1 | i | 15µM | ? | i | ? | 23µM
CNc1sc(C(=O)c2cccs2)c(N)c1-c1nc2ccccc2s1 | i | ? | ? | i | i[9.22 µM] | i
CC1(C(=O)NCc2cccc(Cl)c2)Cc2c(-c3ccccc3)ccnc2O1 (centres undefined) | i | nt | ? | i | nt | i
Cc1ccc(C(=O)N/C(=C\c2ccc(-c3ccccc3[N+](=O)[O-])o2)C(=O)NCCN(C)C)cc1 | i | i | i | ? | 2.9µM | ?
